Five compounds from PubChem BioAssay can be followed below.

Assay [1] in a line: binders of probe aFSTL3 on microarray, primary screen, stem cell growth factor project, biochemical, small-molecule microarray, fluorescence 635/667 (AID 1064).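 Also: measures binding of the biotinylated anti-FSTL3 antibody to printed compounds.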 The settings on record: higher = more signal.
Assay [2] is described as follows: binders from COS7 lysate, DM2A8 probe, primary screen, torsin A project, cell lysate, small-molecule microarray, fluorescence 635/667 (AID 1065). The settings on record: higher = more signal, COS7 lysate expressing mutant human TOR1A.
A short description of assay [3]: binders of probe aFGF2 on microarray, primary screen, stem cell growth factor project, biochemical, small-molecule microarray, fluorescence 635/667 (AID 1067).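 Also: measures binding of biotinylated aFGF2 protein to printed compounds on slides; z-score merges feature fluorescence and signal-to-noise across triplicate slides.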 The settings on record: higher = more signal.
Assay [4] in a line: binders of probe aFGF10 on microarray, primary screen, stem cell growth factor project, biochemical, small-molecule microarray, fluorescence 635/667 (AID 1071).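 Also: score merges 667 nm spot intensity and signal to noise from triplicate slides.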 The conditions noted are these: higher = more signal.
The target in assay [5] is Neurogenic locus notch homolog protein 2 (Homo sapiens) (UniProt Q04721). Description: Notch2 binders on small-molecule microarrays, primary screen, biochemical, small-molecule microarray, 635 nm fluorescence, stem cell growth factors (AID 1073). The settings on record: Notch2 binding, higher = more signal.
In assay [6] the target is Pro-neuregulin-1, membrane-bound isoform (Homo sapiens) (UniProt Q02297). Description: NRG1 binders on small-molecule microarrays, primary screen, psychiatric disease protein project, biochemical, small-molecule microarray, fluorescence 635/667 (AID 1075).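 Also: score combines 667 nm spot fluorescence with signal to noise.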 The settings on record: NRG1 binding, 635 nm fluorescence, higher = more signal.
Sequence of Pro-neuregulin-1, membrane-bound isoform (Homo sapiens) (Q02297 whole entry, looked up, the tested form may be a part, canonical isoform): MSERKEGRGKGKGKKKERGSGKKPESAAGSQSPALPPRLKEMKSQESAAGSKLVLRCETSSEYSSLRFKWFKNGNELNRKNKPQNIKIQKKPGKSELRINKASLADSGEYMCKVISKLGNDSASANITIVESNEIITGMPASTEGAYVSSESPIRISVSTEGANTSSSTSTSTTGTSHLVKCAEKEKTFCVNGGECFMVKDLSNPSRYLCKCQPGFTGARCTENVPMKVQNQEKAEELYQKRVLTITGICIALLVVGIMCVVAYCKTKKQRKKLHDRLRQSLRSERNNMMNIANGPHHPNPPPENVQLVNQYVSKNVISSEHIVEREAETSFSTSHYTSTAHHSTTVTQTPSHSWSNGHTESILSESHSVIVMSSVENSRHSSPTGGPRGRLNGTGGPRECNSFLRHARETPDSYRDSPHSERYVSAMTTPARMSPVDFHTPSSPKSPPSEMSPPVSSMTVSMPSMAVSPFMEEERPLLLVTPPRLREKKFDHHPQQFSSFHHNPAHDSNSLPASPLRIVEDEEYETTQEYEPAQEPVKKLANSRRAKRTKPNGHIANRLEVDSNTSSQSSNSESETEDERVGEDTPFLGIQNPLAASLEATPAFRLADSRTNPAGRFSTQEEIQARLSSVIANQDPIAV
For assay [7], the system named is Neuregulin-1 EGF-like domain. Description: binders of neuregulin-1 EGF-like domain, primary screen, biochemical, small-molecule microarray, 635 nm fluorescence (AID 1081).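 Also: binding of the protein to compounds printed on small-molecule microarray slides.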 The conditions noted are these: small-molecule microarray binding, higher = more signal.
Assay [8] can be described thus: FRG1 promoter luciferase signal modulators, primary screen, FRG1 inhibition for FSHD, cell-based, C2C12 myotubes, firefly/Renilla luciferase, luminescence (AID 1084). The settings on record: higher = more signal, called active from +8 up or from −8 down.
Assay [9] in a line: binders of probe aFST on microarray, primary screen, stem cell growth factor project, biochemical, small-molecule microarray, fluorescence 635/667 (AID 1086).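 Also: score merges 667 nm fluorescence with signal-to-noise of each printed compound spot.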 The settings on record: higher = more signal.
A short description of assay [10]: binders of probe aHhip on microarray, primary screen, stem cell growth factor project, biochemical, small-molecule microarray, fluorescence 635/667 (AID 1087).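 Also: score merges spot fluorescence at 667nm with spot signal to noise ratio.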 The settings on record: higher = more signal.
For assay [11], the system named is PRMT1 (protein arginine N-methyltransferase 1). Briefly: PRMT1 binders on small-molecule microarrays, primary screen, biochemical, small-molecule microarray, 635 nm fluorescence (AID 1088).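 Also: binding of Prmt1 protein to compounds spotted on small-molecule microarray slides.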 The settings on record: small-molecule microarray binding, higher = more signal.
Assay [12] is described as follows: yeast growth modulation, basal conditions, primary screen, YJM789 clinical isolate, OD600, 24 h (AID 1089).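 Also: growth of clinical yeast isolate S. cerevisiae YJM 789 seeded 1000 cells per well; test concentration not given here.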 The settings on record: S. cerevisiae YJM789 growth, higher = more signal, called active from +8 up or from −8 down.
Assay [13] in a line: fission yeast growth modulation, primary screen, strain 972, OD600, 24 h, no modulator (AID 1090).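 Also: basal condition with compound alone and no growth modifier present; test concentration not given here.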 The conditions noted are these: S. pombe 972 growth, higher = more signal, called active from +8 up or from −8 down.
Assay [14] in a line: S. cerevisiae growth modulation with rapamycin, primary screen, strain BY4716, OD600, 96 h (AID 1091). Also: test concentration not given here. The settings on record: higher = more signal, called active from +8 up or from −8 down.
Assay [15] addresses Torsin-1A-interacting protein 2 (Homo sapiens) (UniProt Q8NFQ8). Briefly: LULL1 binders on small-molecule microarray, primary screen, cell lysate, human LULL1 lysate, 635/667 nm fluorescence (AID 1092).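 Also: score merges per-feature 667 nm fluorescence with signal-to-noise.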 The settings on record: hLULL1 lysate binding, 635 nm fluorescence, higher = more signal.
The nature of assay [16]: E. coli growth modulation, two-sided OD650, primary screen, E. coli filamentation project, strain DRC41, 24 h (AID 1093).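 Also: MC1000 strain lacking acrAB efflux and sulA so SOS filamentation is blocked; test concentration not given here.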 The conditions noted are these: OD650, 24 h, higher = more signal, called active from +8 up or from −8 down.
Assay [17] in a line: small-molecule microarray binders of probe aLefty2, primary screen, biochemical, biotinylated probe, 635/667 nm fluorescence (AID 1094).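 Also: score merges spot fluorescence near 667 nm with spot signal-to-noise ratio.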 The conditions noted are these: higher = more signal.
The test system of assay [18] is Noggin (protein binding on small-molecule microarray). Briefly: Noggin binders on small-molecule microarray, primary screen, biochemical, 635/667 nm fluorescence (AID 1095).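 Also: score merges 667 nm feature fluorescence with signal to noise over triplicate slides.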 The conditions noted are these: 635 nm fluorescence, higher = more signal.
The target of assay [19] is Neurogenic locus notch homolog protein 3 (Homo sapiens) (UniProt Q9UM47). Description: NOTCH3 binders on small-molecule microarray, primary screen, biochemical, 635/667 nm fluorescence (AID 1096). The conditions noted are these: NOTCH3 binding, 635 nm fluorescence, higher = more signal.
Sequence of Neurogenic locus notch homolog protein 3 (Homo sapiens) (Q9UM47 whole entry, looked up): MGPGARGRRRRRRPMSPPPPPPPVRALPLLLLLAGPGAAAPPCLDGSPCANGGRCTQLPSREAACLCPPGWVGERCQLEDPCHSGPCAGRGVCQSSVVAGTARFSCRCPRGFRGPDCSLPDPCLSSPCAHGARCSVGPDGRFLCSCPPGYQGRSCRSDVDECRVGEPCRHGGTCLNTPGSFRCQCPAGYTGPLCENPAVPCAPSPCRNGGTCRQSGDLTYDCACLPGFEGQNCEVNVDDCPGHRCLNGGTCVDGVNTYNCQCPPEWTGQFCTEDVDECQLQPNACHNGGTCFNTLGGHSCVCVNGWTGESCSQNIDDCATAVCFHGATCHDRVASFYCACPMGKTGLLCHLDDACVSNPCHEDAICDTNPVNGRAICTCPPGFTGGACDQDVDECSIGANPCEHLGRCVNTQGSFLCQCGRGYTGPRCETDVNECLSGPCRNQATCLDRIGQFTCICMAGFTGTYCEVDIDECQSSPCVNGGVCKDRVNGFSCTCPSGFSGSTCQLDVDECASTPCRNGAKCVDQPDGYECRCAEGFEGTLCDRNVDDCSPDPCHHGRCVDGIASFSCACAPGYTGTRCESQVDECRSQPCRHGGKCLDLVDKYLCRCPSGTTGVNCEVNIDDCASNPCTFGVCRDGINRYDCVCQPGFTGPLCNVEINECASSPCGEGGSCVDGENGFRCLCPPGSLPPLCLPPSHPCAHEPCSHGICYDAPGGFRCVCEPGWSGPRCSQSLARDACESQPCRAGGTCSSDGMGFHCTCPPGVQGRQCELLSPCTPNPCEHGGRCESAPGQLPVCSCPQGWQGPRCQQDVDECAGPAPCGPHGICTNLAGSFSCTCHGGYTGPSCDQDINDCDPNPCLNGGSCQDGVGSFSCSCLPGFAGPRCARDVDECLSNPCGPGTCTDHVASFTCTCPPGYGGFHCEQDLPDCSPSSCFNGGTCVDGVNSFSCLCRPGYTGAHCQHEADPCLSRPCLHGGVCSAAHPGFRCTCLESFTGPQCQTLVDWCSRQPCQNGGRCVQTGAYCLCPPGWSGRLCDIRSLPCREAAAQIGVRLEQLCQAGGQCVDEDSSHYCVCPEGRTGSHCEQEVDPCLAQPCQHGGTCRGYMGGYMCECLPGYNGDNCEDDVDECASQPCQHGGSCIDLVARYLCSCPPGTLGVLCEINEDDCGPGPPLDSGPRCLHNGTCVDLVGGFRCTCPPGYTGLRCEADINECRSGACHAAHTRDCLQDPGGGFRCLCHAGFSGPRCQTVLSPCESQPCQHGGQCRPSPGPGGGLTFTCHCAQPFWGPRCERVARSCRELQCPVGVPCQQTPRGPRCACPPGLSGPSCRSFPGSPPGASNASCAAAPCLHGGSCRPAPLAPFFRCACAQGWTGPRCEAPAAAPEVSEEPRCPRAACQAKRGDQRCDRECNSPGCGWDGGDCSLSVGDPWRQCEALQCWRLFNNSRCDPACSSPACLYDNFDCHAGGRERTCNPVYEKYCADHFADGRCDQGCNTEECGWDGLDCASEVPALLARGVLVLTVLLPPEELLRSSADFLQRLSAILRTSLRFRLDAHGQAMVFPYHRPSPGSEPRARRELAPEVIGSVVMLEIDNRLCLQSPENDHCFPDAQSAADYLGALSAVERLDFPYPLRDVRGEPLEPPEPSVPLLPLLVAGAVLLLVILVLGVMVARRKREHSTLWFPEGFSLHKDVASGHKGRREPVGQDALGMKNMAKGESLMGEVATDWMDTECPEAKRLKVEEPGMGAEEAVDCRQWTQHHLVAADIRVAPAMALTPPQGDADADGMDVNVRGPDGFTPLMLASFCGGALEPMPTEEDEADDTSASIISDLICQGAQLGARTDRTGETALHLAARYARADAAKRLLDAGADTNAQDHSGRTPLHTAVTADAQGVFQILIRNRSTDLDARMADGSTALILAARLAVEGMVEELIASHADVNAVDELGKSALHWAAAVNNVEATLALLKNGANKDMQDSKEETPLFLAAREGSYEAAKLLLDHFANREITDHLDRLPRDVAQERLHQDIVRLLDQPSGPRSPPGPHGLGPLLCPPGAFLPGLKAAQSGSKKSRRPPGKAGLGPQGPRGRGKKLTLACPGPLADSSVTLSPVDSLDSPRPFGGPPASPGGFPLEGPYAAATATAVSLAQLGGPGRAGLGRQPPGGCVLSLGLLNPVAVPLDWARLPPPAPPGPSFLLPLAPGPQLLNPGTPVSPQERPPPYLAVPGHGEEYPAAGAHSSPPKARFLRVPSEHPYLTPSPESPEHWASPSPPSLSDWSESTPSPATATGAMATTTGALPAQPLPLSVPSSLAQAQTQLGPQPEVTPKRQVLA
Assay [20] is described as follows: small-molecule microarray binders of probe aEGFR, primary screen, biochemical, biotinylated probe, 635/667 nm fluorescence (AID 1097).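 Also: probe is a biotinylated anti-EGFR antibody binding compounds printed on slides; score combines fluorescence near 667 nm and signal to noise of each spot.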 The settings on record: higher = more signal.

The source made the active and inactive calls.

Sequence of Torsin-1A-interacting protein 2 (Homo sapiens) (Q8NFQ8 whole entry, looked up): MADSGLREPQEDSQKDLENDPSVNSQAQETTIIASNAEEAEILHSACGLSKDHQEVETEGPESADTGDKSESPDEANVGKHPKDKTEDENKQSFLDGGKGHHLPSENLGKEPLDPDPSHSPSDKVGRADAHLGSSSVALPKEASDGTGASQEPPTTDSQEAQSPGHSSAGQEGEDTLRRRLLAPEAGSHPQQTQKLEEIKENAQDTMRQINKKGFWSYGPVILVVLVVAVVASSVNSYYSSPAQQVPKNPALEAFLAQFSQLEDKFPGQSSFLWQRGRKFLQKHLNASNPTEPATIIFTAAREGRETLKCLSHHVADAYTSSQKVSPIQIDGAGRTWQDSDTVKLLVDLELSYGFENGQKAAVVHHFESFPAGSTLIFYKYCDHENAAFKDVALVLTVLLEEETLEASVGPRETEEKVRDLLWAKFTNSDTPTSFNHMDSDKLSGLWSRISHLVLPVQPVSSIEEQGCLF

In the case of `CN1C(=O)C2C(C1=O)C1C=C(c3ccc(CO)cc3)C2C(C2CC2)N1Cc1cc2c(cc1Br)OCO2` (stereo not given), the composite z-score in [1] was -0.0526; in assay [2], 1.44; in [3] it was -0.0171; in assay [4], 0.561; in assay [5], 1.61; in assay [6], 1.46. Further, the composite z-score in assay [7] was 1.24; in assay [9], 0.917; in [10], -0.127; in assay [11], 1.53; in assay [15], 3.49; in assay [17] it was 0.313. Further, the composite z-score in assay [18] was found to be 0.268; in [19], 1.09; in [20], 0.035. The z-score in [8] was -4.12 (inactive); in assay [12], -3.93 (inactive); in assay [13], -6.09 (inactive); in [14] it was 0.385 (inactive); in [16], -0.911 (inactive).
As to `C=CC[C@]1(C(=O)O)N=C(c2ccc(OCCCO)cc2)O[C@H]1c1ccccc1CN=[N+]=[N-]`, the composite z-score in assay [1] was 0.736; in assay [2], -0.43; in [3] it was -0.144; in assay [4], -0.638; in [5] it was -0.129; in assay [6] it was 0.743. For the same compound, the composite z-score in assay [7] was 0.467; in assay [9], 0.182; in assay [10], -0.275; in [11] it was -0.697; in assay [15] it was 1.55; in assay [17], -0.135. Moreover, the composite z-score in assay [18] is -0.383; in [19], -0.522; in assay [20], -0.0239. In addition, the z-score in [8] is 2.22 (inactive); in assay [12] it was 0.442 (inactive); in assay [13], 0.263 (inactive); in assay [14], 0.602 (inactive); in assay [16] it was 0.143 (inactive).
For the compound `[N-]=[N+]=NCc1ccccc1[C@H]1OC(c2ccc(OCCCO)cc2)=N[C@@]1(Cc1ccccc1)C(=O)O`, the composite z-score is 0.227 in assay [1]; 0.325 in assay [2]; -0.0586 in [3]; 0.345 in assay [4]; 0.653 in [5]; 1.1 in [6]. Further, the composite z-score in assay [7] is 0.97; in assay [9], 0.554; in assay [10], -0.0994; in assay [11] it was 1.55; in assay [15], 2.81; in assay [17], 0.0869. Moreover, the composite z-score in [18] came to 0.462; in [19], 0.502; in assay [20], 0.346. Moreover, the z-score in assay [8] was 1.82 (inactive); in [12], -0.36 (inactive); in [13], -2.06 (inactive); in assay [14] it was -0.759 (inactive); in [16] it was -0.395 (inactive).
`COC(=O)[C@@]1(Cc2ccc(F)cc2)[C@H]2c3cc(C(=O)N(C)C)n(Cc4ccccn4)c3C[C@H]2CN1C(=O)c1ccccc1`: the composite z-score in assay [1] is 0.449; in assay [2], 0.55; in [3], 0.25; in [4], 0.658; in [5] it was 1.65; in assay [6], 1.42. The composite z-score is 1.38 in assay [7]; 1.55 in assay [9]; 1.49 in assay [10]; 0.837 in assay [11]; 3.7 in [15]; -0.153 in assay [17]. For the same compound, the composite z-score is 0.321 in [18], 1.01 in assay [19] and 0.533 in assay [20]. Also, the z-score in assay [8] is 3.37 (inactive); in assay [12], -0.602 (inactive); in [13] it was -0.306 (inactive); in [14], -0.545 (inactive); in [16], -0.0591 (inactive).
As to `COC(=O)C(CC#Cc1ccc2c(c1)[C@]1(C(=O)N2)[C@H](C(=O)N2CCCCCCC2)[C@H]2C(=O)O[C@H](c3ccccc3)[C@H](c3ccccc3)N2[C@@H]1c1ccccc1OCCO)C(=O)OC`, the composite z-score in [1] worked out at 3.68; in assay [2], 2.84; in [3], 1.03; in assay [4] it was 1.26; in [5] it was 1.75; in assay [6] it was 2.65. In addition, the composite z-score in [7] was 1.38; in assay [9], 3.61; in assay [10], 3.1; in assay [11], 1.54; in assay [15], 5.3; in assay [17], 1.89. Also, the composite z-score came out at 2.44 in assay [18], 1.02 in assay [19] and 1.46 in assay [20]. Besides, the z-score in assay [8] was 0.695 (inactive); in assay [12] it was 0.293 (inactive); in [13] it was -0.97 (inactive); in [14] it was 0.172 (inactive); in assay [16], -0.823 (inactive).
